# In the library only some 7.5% were active in any assay of this set; here they are far more common.
# NPC1 prom act = NPC1 promoter activation; Potency, µM (doses to about 9.22 µM), without a hit: at the top dose activation, actives largely listed as activators; hit rate 2.4% among 320,000; Huh7 NPC1 promoter luciferase reporter, 24 h; note: % of control where 0% means no effect; nearly all actives have a fitted effect of over 60% in size
#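 Compounds in DMSO were transferred onto Huh7 NPC1-luciferase reporter cells pre-incubated 2 h; after 24 h at 37 °C, Amplite reagent was dispensed and luminescence recorded 10 min later.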
# ELG1 genotoxic = inducers of genotoxicity in HEK293T ELG1-luciferase cells; HEK293T ELG1-luciferase reporter, luminescence, 16 h; hit rate 1.3% among 330,000; Potency, µM (titrated, usually from 46 µM), inactives show at the highest dose activity change, positive = activation, usual class: activators; note: % of control where 0% means no effect; nearly all actives have a fitted effect of over 60% in size
#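 Step 1: seed 2,000 HEK293T ELG1-luciferase cells per well. Step 2: add compound or DMSO, incubate 16 hr at 37 °C. Step 3: ONE-Glo, 30 min at room temperature, read luminescence.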
# Rab9 promoter act = activators of Rab9 promoter | hit rate 2.8% among 320,000 | Huh7 Rab9 promoter-luciferase reporter, luminescence, 24 h | Potency, µM (series often up to 9.22 µM), inactives show at the highest dose activation, negative = inhibition, actives largely listed as activators; note: % of control where 0% means no effect; nearly all actives have a fitted effect of over 60% in size
#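 Using Huh7 cells stably transfected with Rab9 promoter–luciferase, compounds were incubated 24 h at 37 °C, 5% CO2; luciferase luminescence was read 10 min after reagent addition.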
# FLuc modulator = counter-screen for miR-21 project: firefly luciferase inhibitors or activators; P08659; purified FLuc, Km substrates, luminescence inhibition; hit rate 6.9% among 360,000; Potency, µM (titrated, usually from 57.5 µM), inactives show at the top dose activity change, negative = inhibition, most hits filed as inhibitors;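 note: plate controls were vehicle for no effect and reference inhibitor for full effect; nearly all actives have a fitted effect of over 55% in size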
# Target sequence (P08659 whole entry, looked up): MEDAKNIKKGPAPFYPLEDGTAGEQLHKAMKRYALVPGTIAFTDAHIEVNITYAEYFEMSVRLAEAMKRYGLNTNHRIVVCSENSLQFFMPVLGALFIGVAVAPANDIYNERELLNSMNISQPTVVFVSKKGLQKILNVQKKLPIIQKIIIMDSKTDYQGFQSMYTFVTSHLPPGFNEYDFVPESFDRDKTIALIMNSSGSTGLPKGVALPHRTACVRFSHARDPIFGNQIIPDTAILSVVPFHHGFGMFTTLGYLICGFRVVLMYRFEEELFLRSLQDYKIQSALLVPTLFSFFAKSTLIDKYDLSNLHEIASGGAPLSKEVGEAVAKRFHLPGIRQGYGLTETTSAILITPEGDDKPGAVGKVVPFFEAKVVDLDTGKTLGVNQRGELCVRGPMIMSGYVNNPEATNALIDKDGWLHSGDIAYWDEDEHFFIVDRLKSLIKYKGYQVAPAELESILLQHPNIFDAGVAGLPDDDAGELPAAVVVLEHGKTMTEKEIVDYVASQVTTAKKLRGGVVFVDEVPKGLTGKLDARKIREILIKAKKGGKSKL
#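 Purified P. pyralis luciferase (10nM final) with 10uM D-luciferin and 10uM ATP (Km levels) in 50mM Tris acetate pH 7.5, 10mM Mg acetate, 0.01% Tween-20, 0.05% BSA; qHTS 6-point titration, ~60 µM downward; luminescence read.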
# SMN2 splice up = enhancers of SMN2 splice variant expression | HEK293 SMN2-luciferase splicing reporter, luminescence, 30-36 h | Potency, µM (series often up to 46.1 µM), for the others: at the highest dose activity change, positive = activation, most hits filed as activators | hit rate 2.8% among 210,000; note: % of control where 0% means no effect; nearly all actives have a fitted effect of over 55% in size
#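 HEK293 cells carry an SMN2 minigene-luciferase reporter in which exon 7 inclusion puts luciferase in frame. Cells were seeded at 2000 cells/well, attached for 10-12 hours, then exposed to compounds for 30-36 hours at 37C before ONE-Glo luminescence.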
# Luc counter = blocks Kinase-Glo luciferase, a counter-screen artifact; hit rate 0.28% among 200,000; Potency, µM (doses to about 38.3 µM), for inactives: at the highest dose activity change, negative = inhibition, most hits filed as inhibitors; Kinase-Glo luciferase, ATP luminescence, 8 min; Q27757; note: % is set by controls: 0 for no effect and ±100 for the full control effect; nearly all actives have a fitted effect of over 60% in size
#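 Luminescence was the read-out, taken after 8-minute incubation at ambient temperature. Luciferase turned over luciferin with 10 uM ATP in imidazole pH 7.2 buffer containing KCl, MgCl2, Tween 20 and BSA.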
# The depositor's hits bear a star; ? = inconclusive; · = no result given; [ ] = remark or other dose. Calls come from the whole dose curve; as a rule, active = well fitted curve in the direction sought with a large enough effect; inconclusive = small, poorly fitted or top-dose-only effect, or another doubt; inactive = no such curve, though single readings can be large; an effect the other way counts as inactive or inconclusive. Potency is the fitted concentration of half-maximal effect.
SMILES,NPC1 prom act,ELG1 genotoxic,Rab9 promoter act,FLuc modulator,SMN2 splice up,Luc counter
O=C(Nc1ccc(OCc2ccccc2)cc1)c1cccs1,2.8µM*,?,4.5µM*,17µM*,·,·
NC(=S)n1[nH]c(-c2ccc([N+](=O)[O-])cc2)c(N=Nc2ccc(Cl)cc2)c1=O,-40%,-10%,-53%,-13%,-47%,3%
Cc1ccc(C(=O)CC(=O)COc2ccc(Cl)cc2C)cc1,0%,-5%,0%,-6%,7%,-1%
O=C(Nc1ccc2oc(-c3ccccc3)nc2c1)c1cccnc1,?,14%,?,?,-9%,-1%
COc1cc2[nH]c(C(=O)NCC3CCCO3)cc2c(OC)c1OC (stereo unspecified),-4%,7%,-1%,5%,·,·
O=C(NCCN1CCOCC1)c1cc(-c2ccc(Cl)c(Cl)c2)on1,-4%,0%,2%,-1%,·,·
O=C(Nc1cccc(NC(=O)c2cccs2)c1)c1ccco1,9%,0%,-1%,?,?,0%
CC(C)CSc1nnc2c3ccccc3n(C)c2n1,18%,?,6%,11µM*,·,·
O=C(NC1CCCC1)c1cc(-c2cccc(Cl)c2)on1,2.8µM*,18µM*,2.8µM*,15µM*,·,·
Cc1ccccc1OCc1nc2c3cnn(-c4ccccc4Br)c3ncn2n1,·,·,·,?,1%,·
O=C(NCCc1c[nH]c2ccccc12)c1cc(Cl)c2c(c1)OCO2,2.5µM*,?,1.4µM*,24µM*,·,·
O=C(Nc1nccs1)c1c(O)c2c([nH]c1=O)CCCC2,?,8%,2.2µM*,?,·,·
CCCc1cc(C(=O)N/N=C/c2cccn2C)cs1,?,18µM*,?,17µM*,·,·
CN(C(=O)CCc1nc(-c2ccccc2F)no1)c1ccc(Cl)cc1,·,·,·,-6%,3%,·
O=C(C1CCC(Cn2c(=O)c3sccc3n(Cc3cccc(F)c3)c2=O)CC1)N1CCOCC1 (stereo unspecified),·,·,·,2%,·,·
COC(=O)c1cc2oc3ccccc3c2n1CC(=O)Nc1ccc(C)cc1C,·,·,·,-8%,0%,·
CCOC(=O)c1c(NC(=O)c2nc(SC(C)C)ncc2Cl)sc2c1CCCC2,·,·,·,-1%,11%,·
CC(=O)Oc1ccc(-c2csc(Nc3cccc(C)n3)n2)cc1,2.2µM*,13µM*,?,3.4µM*,·,·
Cc1cccc(Nc2nnc(SC/C(O)=C(\C#N)c3nc4ccccc4[nH]3)s2)c1,-2%,1%,0%,17µM*,10%,-9%
Cc1ccccc1-c1cc(-c2ccccc2O)on1,?,?,?,1.9µM*,7.1µM*,-26%
Cc1ccc(/C=C2\CCC(C3CCCC3)C2=O)cc1 (stereo unspecified),3.2µM*,9.2µM*,3.5µM*,0.48µM*,22µM*,-7%
Oc1ccc(/C=N/Nc2nccnc2Cl)c(O)c1,1%,?,-11%,24µM*,-32%,3.5µM*
O=C(c1ccccc1-c1nc2ccccc2[nH]1)N1CCOCC1,1%,0%,0%,3%[2.3 µM],21%,-1%
CSCCC(NS(=O)(=O)c1ccc2c(c1)oc(=O)n2C)C(=O)NCc1ccc(Cl)cc1 (stereo unspecified),·,·,·,0%,·,·
C/C(=N/Nc1cc(-c2ccccc2)nc(-c2ccccc2)n1)c1ccc(O)cc1,-5%,0%,-3%,11µM*,·,-1%
SMILES,NPC1 prom act,ELG1 genotoxic,Rab9 promoter act,FLuc modulator,SMN2 splice up,Luc counter
O=C(Oc1ccc(/C=N/NC(=O)c2ccccc2O)cc1)c1ccccc1,2%,?,-3%,?,-2%,-2%
Cc1ccnc(N=Cc2nc(-c3ccccc3Br)oc2O)c1,22%,12%,?,5.4µM*,58%,-7%
COc1ccc2c(CC(=O)N3CCc4ccccc43)coc2c1,2µM*,?,3.2µM*,3.4µM*,16µM*,-17%
COc1cccc(C(=O)Nc2ccc(C(F)(F)F)n(C)c2=O)c1,2.8µM*,?,2.8µM*,6µM*,·,?
Nc1nc(Nc2ccccc2F)nc(N2CCCC2)c1[N+](=O)[O-],0%,?,?,17µM*,·,·
CCC(=O)Nc1cccc(-c2csc(-c3ccccc3)n2)c1,20%,8%,22%,15µM*,?,0%
COc1ccc2nc(SCC(=O)O)nc(C)c2c1,10%,15%,9%,-22%,36%,-1%
Cc1cc(-c2nc3cccnc3s2)ccc1NS(=O)(=O)c1cccs1,?,?,1.6µM*,13µM*,·,·
Cn1c(=O)cc(SCC(=O)Nc2cccc(C#N)c2)c2ccc(Cl)cc21,·,·,·,2%,-1%,·
O=C(c1ccc(C#Cc2ccccc2)o1)N1CCN(c2ccccn2)CC1,2%,1%,3%,?,-14%,-5%
COc1cc(CNC(=O)c2sc3ncccc3c2-n2cccc2)cc(OC)c1OC,·,·,·,0%,·,·
Cc1ccc2oc(=O)c3cc(C(=O)Nc4ccc(C)c(F)c4)sc3c2c1,·,·,·,0%,6%,·
Cc1nnc(SCC(=O)Nc2cccc(S(=O)(=O)NC3=NCCCCC3)c2)n1Cc1ccccc1,-2%,0%,-1%,-3%,-1%,1%
CCCCN(C)C(=O)c1ccc2c(=O)n3nc(Nc4cc(C)ccc4C)sc3nc2c1,·,·,·,-4%,·,·
COc1ccc2c(c1)O/C(=C\c1ccco1)C2=O,4.5µM*,?,4µM*,0.6µM*,·,·
Cc1ccc(CN(C(=O)c2cc3ccccc3oc2=O)C2CCS(=O)(=O)C2)cc1 (stereo unspecified),?,23%,?,17µM*,4%,5%
C=Cc1ccc(CSc2nc(-c3ccc(Cl)cc3)nc3c2Cc2c(CO)cnc(C)c2O3)cc1,·,·,·,-1%,·,·
CCc1cccc(NC(=O)CCc2nc3cccnc3n2-c2ccccc2)c1,·,·,·,-2%,-15%,·
Cc1ccc(-c2cc(-c3nnc(SCC(=O)NCC(C)C)n3N)c3ccccc3n2)cc1,23%,1%,4%,17µM*,4%,-6%
COC(=O)c1ccc(NC(=O)c2ccc(NS(=O)(=O)c3cccc4cccnc34)cc2)cc1,1%,4%,1%[1.84 µM],17µM*,·,·
COc1cc(OC)c(OC)cc1/C=C1\CCC(C2CCCC2)C1=O (stereo unspecified),-2%,-14%,1%,-13%,-24%,2%
CCOC(=O)C1CCN(c2nc3c(S(=O)(=O)c4ccccc4)nnn3c3ccsc23)CC1,·,·,·,5%,·,·
Cc1nc2cc(NC(=O)c3ccc(Br)s3)ccc2s1,0.4µM*,?,0.32µM*,0.48µM*,·,·
CSc1ccc(/C=N/NC(=O)c2cc(O)cc(O)c2)cc1,?,?,?,9.5µM*,?,?
COc1cc(/C=C2\SC(=S)N(C(C(=O)O)c3ccccc3)C2=O)ccc1O (stereo unspecified),1%,0%,2%,19µM*,·,·
CCOc1ccc(/C=C(\C#N)C(=O)Nc2ccccn2)cc1,2%,0%,4%,3.4µM*,·,·
O=C(Cc1ccc(Cl)cc1)NCC(c1cccs1)S(=O)(=O)c1ccccc1 (stereo unspecified),·,·,·,-10%,·,·

# Screening results deposited in PubChem BioAssay by National Center for Advancing Translational Sciences (NCATS).
